# LYPLA2 inh = LYPLA2 inhibitors, primary screen, counter-screen for PME1 inhibitor project, biochemical, fluorescence polarization, FP-Rh probe ABPP; recombinant LYPLA2; inhibition, % at 5.9 µM; actives 0.38% (n = 320,000);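 active = inhibition above the screen-wide mean plus 3 SD, limit set per campaign, cut at about 26% in these data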;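 also: 0% = LYPLA2 with DMSO and 100% = wells lacking LYPLA2 enzyme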
# Fam108B counter = mouse Fam108B serine hydrolase inhibitors, primary screen, counter-screen for RBBP9 inhibitor project, biochemical, fluorescence polarization; recombinant Fam108B, FP-Rh probe fluorescence polarization; inhibition, % at 9.51 µM; AID 1947, 2009; actives 0.33% (n = 300,000);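 active = inhibition above the screen mean inhibition plus 3 SD, computed separately per campaign, cut at about 18% in these data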;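 also: inhibitors lower polarization as less probe binds the enzyme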
# LYPLA1 counter = LYPLA1 inhibitors, primary screen, counter-screen for PME1 inhibitor project, biochemical, fluorescence polarization, FP-Rh probe ABPP. recombinant LYPLA1. inhibition, % at 5.9 µM. actives 0.16% (n = 320,000). AID 2174, 2009;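 active = inhibition above the mean of all tested compounds plus 3 SD, set per campaign, cut at about 14% in these data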;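 also: inhibitors block serine hydrolase probe labeling of LYPLA1 so polarization falls; 0% = enzyme with DMSO and 100% = wells lacking LYPLA1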
# GSTO1 inh = inhibitors of recombinant GSTO1, primary screen, counter-screen for RBBP9 inhibitor project, biochemical, fluorescence polarization; activity-based probe fluorescence polarization; actives 1.1% (n = 300,000); inhibition, % at 5.96 µM;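 active = inhibition above the campaign mean inhibition plus 3 SD, cut at about 35% in these data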;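 also: 0% = GSTO1-1 with DMSO and 100% = wells lacking GSTO1-1 enzyme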
# Target sequence (P78417 whole entry, looked up): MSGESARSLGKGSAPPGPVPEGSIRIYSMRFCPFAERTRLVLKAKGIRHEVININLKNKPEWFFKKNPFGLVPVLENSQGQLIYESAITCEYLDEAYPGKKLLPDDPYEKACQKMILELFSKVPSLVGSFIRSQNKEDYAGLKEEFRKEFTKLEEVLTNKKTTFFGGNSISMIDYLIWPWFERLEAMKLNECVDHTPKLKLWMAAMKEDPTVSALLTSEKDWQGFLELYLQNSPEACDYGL
# PREPL inhibitor = PREPL enzyme inhibitors, primary screen, biochemical, fluorescence polarization; inhibition, % at 5.96 µM; actives 0.68% (n = 320,000); recombinant PREPL, fluorescence polarization activity-based probe;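 also: 0% = enzyme with DMSO and 100% = wells lacking enzyme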
# PME-1 primary = PME-1 inhibitors via competitive probe labeling, primary screen, biochemical, fluorescence polarization, FP-Rh probe, HTS | Protein phosphatase methylesterase 1 (Homo sapiens), Q9Y570 | recombinant PME-1 | inhibition, % at 5.9 µM | actives 0.53% (n = 320,000) | AID 2130, 2009;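 active = inhibition above the campaign mean of all compounds plus 3 SD, cut at about 26% in these data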;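 also: competitive labeling of PME-1 active site by serine hydrolase directed probe; 0% = PME-1 with DMSO and 100% = wells lacking PME-1 enzyme; inhibitors block probe labeling so polarization falls and inhibition rises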
# Target sequence (Q9Y570 whole entry, looked up): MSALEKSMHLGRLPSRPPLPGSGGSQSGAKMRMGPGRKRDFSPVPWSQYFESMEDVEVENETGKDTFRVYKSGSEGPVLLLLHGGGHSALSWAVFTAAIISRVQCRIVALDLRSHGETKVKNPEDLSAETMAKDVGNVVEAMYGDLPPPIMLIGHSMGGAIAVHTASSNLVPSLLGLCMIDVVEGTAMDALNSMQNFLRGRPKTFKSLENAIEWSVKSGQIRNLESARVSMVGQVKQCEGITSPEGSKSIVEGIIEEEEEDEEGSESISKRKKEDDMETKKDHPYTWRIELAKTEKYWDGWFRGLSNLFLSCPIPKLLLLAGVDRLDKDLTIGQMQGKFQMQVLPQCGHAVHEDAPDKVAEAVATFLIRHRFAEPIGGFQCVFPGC
# Fam108b confirm = mouse Fam108b serine hydrolase inhibitors, confirmation, counter-screen for RBBP9 inhibitor project, biochemical, fluorescence polarization, triplicate; actives 44% (n = 930); inhibition, % at 9.51 µM; AID 1978, 2009; recombinant Fam108b, FP-Rh probe fluorescence polarization; shares compounds with Fam108B counter;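 active = inhibition above a limit from the primary screen, the mean over all compounds plus 3 SD, cut at about 19% in these data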;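 also: 0% = median of active Fam108b wells and 100% = catalytically dead S170A mutant; inhibitors free the probe so polarization falls as inhibition rises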
# Fam108b inh = inhibition of mouse Fam108b by HTS hits, late-stage follow-up, biochemical, gel-based ABPP, soluble recombinant form. fluorophosphonate probe. actives 44% (n = 260). shares compounds with Fam108B counter. AID 588649, 2011. inhibition, % at 20 µM; in the data active = inhibition above about 40%
# GSTO1 confirm = GSTO1 inhibitor hit confirmation, counter-screen for RBBP9 inhibitor project, biochemical, fluorescence polarization, triplicate. shares compounds with GSTO1 inh. recombinant GSTO1, probe fluorescence polarization. inhibition, % at 5.96 µM. actives 54% (n = 2,400). AID 2176, 2009;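 active = inhibition above the primary screen's cutoff, its mean inhibition plus 3 SD, cut at about 35% in these data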;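 also: loss of polarization as inhibitors block binding of rhodamine sulfonate ester activity probe; 0% = GSTO1 with DMSO and 100% = wells lacking GSTO1 enzyme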
# LYPLA1 confirm = LYPLA1 inhibitors, retest, confirmation, counter-screen for PME1 inhibitor project, biochemical, fluorescence polarization, FP-Rh probe ABPP. actives 69% (n = 480). AID 2233, 2010. recombinant LYPLA1. shares compounds with LYPLA1 counter. inhibition, % at 5.9 µM;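 active = mean inhibition across replicates above the hit cutoff set in the primary screen, cut at about 15% in these data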;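 also: loss of FP-Rh probe labeling of LYPLA1 seen as lower polarization; 0% = LYPLA1 with DMSO and 100% = wells lacking LYPLA1 enzyme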
# LYPLA2 conf = LYPLA2 inhibitors, retest, confirmation, counter-screen for PME1 inhibitor project, biochemical, fluorescence polarization, FP-Rh probe ABPP | shares compounds with LYPLA2 inh | recombinant LYPLA2 | inhibition, % at 5.9 µM | actives 72% (n = 1,100) | AID 2232, 2010;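 active = mean inhibition across replicates above the hit cutoff set in the primary screen, cut at about 26% in these data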;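 also: blocked labeling of the enzyme by serine hydrolase FP-Rh probe lowers polarization; 0% = enzyme with DMSO and 100% = wells lacking LYPLA2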
# PREPL inh cf = human PREPL enzyme inhibitors, confirmation, biochemical, fluorescence polarization. shares compounds with PREPL inhibitor. inhibition, % at 5.96 µM. AID 2803, 2010. actives 67% (n = 2,000). recombinant PREPL, fluorescence polarization activity probe;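 also: 0% = protein with DMSO and 100% = wells lacking protein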
# * marks the source's active call; other numbers are inactive results; . = no result shown. A selection: hits, their analogues and other compounds. The true share with any hit is near 1.9%. Rule as the data show it, unless noted: active = inhibition above about 43%; inactive = the rest.
SMILES,LYPLA2 inh,Fam108B counter,LYPLA1 counter,GSTO1 inh,PREPL inhibitor,PME-1 primary,Fam108b confirm,GSTO1 confirm,PREPL inh cf,others
CCOC(=O)C1CCN(C(=O)Nc2ccc3nc(-c4ccco4)c(-c4ccco4)nc3c2)CC1,8.7,34.5*,-11.8,79.8*,60.1*,11.4,40.0*,31.9,64.0*,Fam108b inh=0.0
O=C(COC(=O)c1cccc(S(=O)(=O)N2CCOCC2)c1)Nc1ccc2c(c1)OCO2,6.5,0.9,1.4,2.4,1.2,-1.2,.,.,.,
O=S(=O)(Nc1ccc(F)cc1)c1ccc(NC(=S)Nc2ccccc2)cc1,-2.3,-12.0,-5.1,6.8,-17.3,-0.1,.,.,.,
Oc1ccc(/C=N/Nc2ccnc3cc(Cl)ccc23)cc1O,9.6,54.6*,-13.8,38.0*,54.5*,42.1*,34.5*,7.5,35.6,
COc1cc2nc(Nc3ccc(C)c(Cl)c3)nc(N)c2cc1OC,4.2,22.8*,5.5,-15.5,72.5*,34.8*,15.8,.,66.2*,
N#C/C(=C/c1ccc(O)c(O)c1)c1nc2ccccc2[nH]1,4.5,26.6*,-15.2,-23.0,59.7*,28.7*,29.3*,.,47.5*,
O=C(c1cccnc1)c1ncc(C(F)(F)F)cc1Cl,0.2,-1.3,-0.3,0.8,-3.2,-4.7,.,.,.,
COc1ccccc1OCC(=O)N(Cc1nnc(-c2ccccc2Cl)o1)C1CC1,0.1,-0.7,-1.4,-5.2,7.8,-1.5,.,.,.,
COC(=O)CSc1nnc(-c2sc3ccccc3c2Cl)o1,8.1,-0.2,0.3,1.3,2.5,1.9,.,.,.,
COC(=O)c1c(C)[nH]c(O)c1C=Nc1ccc(Oc2ccccc2)cc1,1.2,-2.3,-1.5,-0.2,0.0,-0.4,.,.,.,
CCCC(=O)NNc1c2ccccc2nc2ccccc12,0.6,0.4,1.9,4.4,2.3,-1.9,.,.,.,
Oc1ccc(N=Nc2ccccc2-c2nn[nH]n2)c(O)c1,8.8,39.7*,1.2,-6.0,51.0*,22.4,41.4*,.,53.3*,Fam108b inh=0.0
CCOc1cc(N2CCOCC2)c(OCC)cc1NC(=O)CN1CCC(Cc2ccccc2)CC1,-2.1,2.0,2.4,1.7,13.5,-1.1,.,.,.,
Nc1cc2nsnc2cc1Br,86.7*,71.2*,75.7*,92.4*,46.0*,46.6*,62.3*,90.6*,31.8,Fam108b inh=50.0*;LYPLA1 confirm=72.5*
CCOC(=O)Nc1ccc2nc(Sc3ccc(Cl)cc3)sc2c1,-15.4,-11.6,-12.4,-6.7,15.0,-5.7,.,.,.,
C=C1c2cccc(O)c2C(O)=C2C(=O)[C@]3(O)C(O)=C(C(N)=O)C(=O)[C@@H](N(C)C)[C@@H]3[C@@H](O)[C@H]12,13.7,25.9*,-6.8,63.2*,79.6*,-0.3,-5.2,70.0*,24.3,
CCC(CNc1cc(OC)cc2cccnc12)NC1CCCCC1 (stereo not given),29.7*,29.6*,22.5*,80.2*,54.3*,37.6*,3.3,8.8,44.0*,LYPLA1 confirm=12.9;LYPLA2 conf=43.4*
O=C(COc1ccccc1C(=O)N/N=C\c1ccc(O)c(O)c1)N/N=C/c1ccc(O)c(O)c1,-15.8,34.7*,-12.3,-36.0,82.7*,34.8*,2.5,.,32.0,
COC(=O)c1c(Cl)c2n3ccccc3c(C)c(-c3ccccc3)c-2c1C(=O)OC,19.6,19.2*,15.7*,28.9,49.2*,15.8,9.9,.,26.9,LYPLA1 confirm=4.2
O=C(NCCc1c[nH]c2ccccc12)OCCCCOC(=O)NCCc1c[nH]c2ccccc12,7.9,23.1*,-5.6,-5.4,61.3*,9.5,-2.5,.,29.9,
Cc1cc(N)ccc1-n1c(C)ccc1C,84.7*,42.5*,55.6*,81.9*,59.3*,90.2*,3.7,.,10.9,LYPLA1 confirm=3.7;LYPLA2 conf=4.3
COc1ccc(OCc2nnc(SCC(=O)Nc3ccccc3Cl)o2)cc1,-2.7,2.5,-1.0,6.4,-7.4,5.9,.,.,.,
CC(C)c1cc(N=NC(N)=O)cc(C(C)C)c1O,1.1,1.7,-2.0,4.4,5.6,7.0,.,.,.,
COc1cccc(NC(=O)COC(=O)C2CC(=O)N(c3ccc(C)cc3)C2)c1 (stereo not given),6.9,.,0.6,.,10.3,-0.7,.,.,.,
Cc1cc2c(N)cccc2nn1,52.1*,25.0*,46.8*,65.3*,68.2*,57.9*,15.8,109.8*,11.5,LYPLA1 confirm=2.8;LYPLA2 conf=45.7*
SMILES,LYPLA2 inh,Fam108B counter,LYPLA1 counter,GSTO1 inh,PREPL inhibitor,PME-1 primary,Fam108b confirm,GSTO1 confirm,PREPL inh cf,others
COc1cccc(/C=N/Nc2ccc([N+](=O)[O-])cn2)c1O,-0.5,50.7*,-2.7,23.8,56.1*,74.7*,5.2,.,18.3,
CCc1nnnn1-c1ccc([N+](=O)[O-])cc1C,0.1,5.2,-0.1,4.0,23.4,0.8,.,.,.,
Cn1nc(-c2ccccn2)nc2c(=O)n(C)c(=O)nc1-2,90.0*,62.1*,91.7*,97.2*,58.8*,36.5*,86.0*,91.5*,52.3*,Fam108b inh=0.0;LYPLA1 confirm=88.6*;LYPLA2 conf=92.4*
C[C@@H](NC(=O)Cn1ccc(NC(=O)OCc2ccccc2)nc1=O)c1cccc2ccccc12,-2.0,.,-1.0,.,-73.8,-6.2,.,.,.,
CN1C(=O)NC(c2ccccc2[N+](=O)[O-])C2=C1CCCC2=O (stereo not given),94.1*,67.8*,72.7*,71.2*,77.0*,84.3*,24.0*,37.9*,14.2,LYPLA1 confirm=28.2*;LYPLA2 conf=73.8*
O=C(NN=C1C2CC3CC(C2)CC1C3)c1ccncc1,-1.2,3.6,-1.3,4.3,2.8,-4.4,.,.,.,

# Bioassay records from PubChem.
